Screening results deposited in PubChem by The Scripps Research Institute Molecular Screening Center.
MITF inh = inhibitors of human MITF. inhibition, % at 2.6 µM. AlphaScreen MITF homodimerization, bead proximity signal. AID 1259374. O75030. 650,000 compounds, 0.91% hits; in the data active means inhibition above about 50%;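 further: 0% = vehicle wells with protein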
Target sequence (O75030 whole entry, looked up): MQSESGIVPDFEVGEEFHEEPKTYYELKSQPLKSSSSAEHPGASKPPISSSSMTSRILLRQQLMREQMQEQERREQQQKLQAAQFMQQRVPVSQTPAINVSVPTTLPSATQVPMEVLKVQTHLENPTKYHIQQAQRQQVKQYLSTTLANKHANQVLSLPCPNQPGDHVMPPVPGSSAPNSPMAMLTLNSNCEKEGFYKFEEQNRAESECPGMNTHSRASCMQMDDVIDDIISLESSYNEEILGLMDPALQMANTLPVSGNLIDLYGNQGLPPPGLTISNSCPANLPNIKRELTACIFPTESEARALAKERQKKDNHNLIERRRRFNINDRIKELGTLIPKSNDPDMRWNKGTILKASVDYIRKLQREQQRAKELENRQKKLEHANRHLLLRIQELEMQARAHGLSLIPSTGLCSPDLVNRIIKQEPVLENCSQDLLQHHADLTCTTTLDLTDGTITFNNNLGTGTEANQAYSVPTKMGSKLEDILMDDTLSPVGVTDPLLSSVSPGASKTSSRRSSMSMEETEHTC
TEAD-YAP block = TEAD-YAP interaction inhibition | HEK-TIYL cells, TEAD-Gal4/YAP UAS-luciferase luminescence | AID 1259422 | 640,000 compounds, 1.4% hits | inhibition, % at 9.12 µM; in the data active means inhibition above about 32%;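 further: 0% = median of test compound wells and 100% = reference inhibitor wells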
GPR151 activ = human GPR151 activation; 650,000 compounds, 1% hits; AID 1508602; PathHunter beta-arrestin GPR151 cells, luminescence; Q8TDV0; activation, % at 11.2 µM; in the data active means activation above about 4.9%;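 further: 0% = median of compound wells and 100% = cells with positive control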
FBW7 act = human FBW7 E3 ligase activation, primary screen; Q969H0; AlphaScreen FBW7–phospho-cyclin E peptide binding, activator screen; normalized activity (activation), % at 26.1 µM; 650,000 compounds, 0.13% hits; AID 1259310; in the data active means normalized activity above about 1.9%;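 further: purified mutant Fbw7 with reduced substrate affinity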
* hit, by the source's call. Rows were chosen to be rich in hits. Some 3.5% of all compounds tested hit in one or more screens of this group.

SMILES	MITF inh	TEAD-YAP block	GPR151 activ	FBW7 act
O=C(Nc1ccc(Oc2cccnc2)cc1)C1CCN(Cc2cc3ccccc3o2)CC1	12	44*	-1	0
Cn1nc(CC(=O)Nc2ccc(F)c(Cl)c2)c2ccccc2c1=O	19	30	-1	1.9*
O=C(Nc1cccc(Cl)c1)c1cc(-c2cccs2)on1	15	-17	0	0
N/C(=N\OC(=O)c1ccccc1I)c1ccccn1	-14	-27	-5	0
COc1ccccc1N1CCN(C(=O)c2cccc(Br)c2)CC1	19	36*	0	0
Cn1cnnc1-c1ccc(Nc2ncc(F)c(-c3cc(F)cc(N4CCOCC4)c3)n2)cc1	19	72*	4	0
COc1ccc(Nc2cc(C)nc(-n3nc(C)cc3C)n2)cc1OC	4	69*	-1	0
CC(C)Oc1ccccc1C(=O)N/N=C/c1cccs1	4	-2	-1	0
COc1ccc(CN2CCN(C(=O)c3ccccc3)CC2)c(OC)c1OC	25	-6	0	0
O=C(Nc1nc2ccc(Cl)cc2s1)c1cccc2ccccc12	15	-4	0	0
COc1ccccc1Cn1nccc1N	8	2	2	0
O=C(Nc1cccc(-c2ccc3nnc(-c4ccncc4)n3n2)c1)C1CCCCC1	-1	1	4	0
Cc1ccc2c(c1)sc1nc(-c3cc4ccccc4oc3=O)cn12	-3	66*	0	0
Cn1nccc1C(=O)Oc1cccc(/C=N/NC(=O)c2ccccc2O)c1	6	42*	-3	0
N#Cc1ccc(C(=O)Nc2nnc(-c3ccccn3)o2)cc1	24	-10	-9	0
O=C(CCc1c[nH]c2ccccc12)N1CCC(n2c(C3CCC3)nc3cccnc32)CC1	-6	-11	1	0
CCOc1ccccc1C(=O)Nc1nnc(CCc2ccccc2)s1	-5	34*	-2	0
CC(=O)Nc1nc2c(C)cc(N)cc2s1	6	-40	0	30*
CC1=CSC2=NC(=O)/C(=C/c3cc(C)n(-c4ccccc4C)c3C)C(=N)N12	15	68*	0	0
COc1ccc(-c2nc(NCc3nc4ccccc4[nH]3)c3ncn(C(C)C)c3n2)cc1	0	71*	0	0
CCOP(=O)(CN1CCOCC1)c1ccccc1 (centres undefined)	5	1	-1	0
Cc1nc2c(C(=O)NCc3ccc(Cl)cc3)cnn2c(C)c1Cc1cccc(Br)c1	0	8	0	0
CCCCNC(=O)/C(=C/c1ccco1)NC(=O)c1ccc(I)cc1	14	15	1	0
O=C(COc1cccc(C(F)(F)F)c1)NNC(=O)Cc1c(F)cccc1Cl	-7	11	0	0
OCCN1CCN(c2nc(-c3cccnc3)nc3scc(-c4ccccc4)c23)CC1	2	-21	1	0
SMILES	MITF inh	TEAD-YAP block	GPR151 activ	FBW7 act
Clc1ccc(CNc2ncnc3ccccc23)cc1	1	57*	5	0
CC(C)(C)c1ccc(CN[C@H]2C[C@H]3C(=O)N4CCC[C@@H]4C(=O)N3C2)cc1	-9	-19	0	0
COc1cccc(C(=O)NC(=S)Nc2ccccn2)c1	3	36*	-2	0
Cc1ccc(C(=O)Nc2ccc3oc(-c4cc(Br)ccc4Cl)nc3c2)cc1[N+](=O)[O-]	6	13	-2	1
CCOC(=O)C(NC(=O)COc1ccccc1)(Nc1sc2c(c1C#N)CCCC2)C(F)(F)F (centres undefined)	11	-6	1	0
CC(C)n1cnc2c(NCc3nc4ccccc4[nH]3)nc(N3CCN(c4ccccn4)CC3)nc21	14	72*	2	0
CCOC(=O)CSC1=C(C#N)C(c2ccc(OCc3ccccc3)cc2)CC(=O)N1 (centres undefined)	2	4	1	0
COc1ccccc1NC(=O)Cn1c(-c2nonc2N)nc2ccccc21	1	65*	0	0
CC(=O)c1cccc(NC(=O)Cn2ccc([N+](=O)[O-])n2)c1	14	9	0	0
CC(C)Cc1cc(C(=O)Nc2cccc(Cl)c2)no1	-24	-48	0	0
CCOc1ccc(-n2c(=S)sc3c(=O)n(-c4ccc(C)cc4)c(SCC(=O)N(CC)c4cccc(C)c4)nc32)cc1	-10	14	-1	0
O=C(O)CCCN(Cc1ccc(Cl)cc1)S(=O)(=O)c1ccc(Br)cc1	8	-3	-1	0
Cc1ccc(OCC(=O)Nc2ccccn2)cc1	3	83*	-1	0
OCCN1CCN(Cc2cccc(Oc3ccc(Cl)cc3)c2)CC1	-10	8	0	0
COC(=O)C1=C(C(=O)OC)SC(=C2C(=S)C(C)(C)N(C(=O)c3ccccc3-c3ccccc3)c3cc(C)ccc32)S1	61*	-2	-1	0
CC(C)(C)c1ccc(-c2nc3cc(NC(=O)c4ccc(-c5cccc([N+](=O)[O-])c5)o4)ccc3o2)cc1	-13	34*	1	0
CCn1nc(-c2ccccn2)nc2c(=O)n(C)c(=O)nc1-2	21	97*	-2	0
O=C(CSc1nnc(-c2ccc3c(c2)OCO3)o1)Nc1ccc2[nH]c(=O)[nH]c2c1	-30	0	1	4.6*
CCOC(=O)C1CCCN(S(=O)(=O)c2ccc3[nH]cc(C=O)c3c2)C1 (centres undefined)	-3	11	3	0
CCC(C(=O)O)N1C(=O)/C(=C/c2cccs2)SC1=S (centres undefined)	1	4	-1	0
O=C(Nc1ccc2oc(-c3cccc(I)c3)nc2c1)c1ccc(-c2cccc([N+](=O)[O-])c2)o1	-6	2	-1	0
COc1cccc(OC)c1C(=O)Nc1ccc([N+](=O)[O-])cn1	10	5	0	0
COc1ccc(CSc2ccccn2)cc1[N+](=O)[O-]	-1	-12	0	0
Cc1cc(C)c2nc3nc(C)c(C)cc3c(N)c2c1	16	81*	-2	0
O=c1c2c(-c3ccccc3)csc2nc2c3ccccc3c(NCCCN3CCOCC3)nn12	19	-4	0	1
COC(=O)c1ccc(NC(=O)CN(c2ccc(F)cc2)S(C)(=O)=O)cc1	1	-11	-1	1
COc1cccc(-c2cnc3ccc(NC4CCC(O)CC4)nn23)c1 (centres undefined)	-8	64*	0	-1
Oc1ccccc1-c1ccc2c(-c3ccc(N4CCNCC4)cc3)[nH]nc2n1	8	61*	1	0
